# Measured values reported in PMC7862700, “An all-to-all approach to the identification of sequence-specific readers for epigenetic DNA modifications on cytosine”.
# Assays:
# Assay in all cases: DAPPL (digital affinity profiling via proximity ligation, sequencing); 10 mM Tris-HCl pH 7.5, 50 mM NaCl, 1 mM DTT, 4% glycerol, room temperature, 30 min; GST-TFs on glutathione beads, 16-mer random dsDNA library, 0.1% formaldehyde crosslink after washing; high values mean tight binding
# [1] = target: T1, FLI1 (Homo sapiens, UniProt Q01543 1-452); details: protein: recombinant; tags: N-terminal GST; dsDNA, one strand shown
# T1 sequence: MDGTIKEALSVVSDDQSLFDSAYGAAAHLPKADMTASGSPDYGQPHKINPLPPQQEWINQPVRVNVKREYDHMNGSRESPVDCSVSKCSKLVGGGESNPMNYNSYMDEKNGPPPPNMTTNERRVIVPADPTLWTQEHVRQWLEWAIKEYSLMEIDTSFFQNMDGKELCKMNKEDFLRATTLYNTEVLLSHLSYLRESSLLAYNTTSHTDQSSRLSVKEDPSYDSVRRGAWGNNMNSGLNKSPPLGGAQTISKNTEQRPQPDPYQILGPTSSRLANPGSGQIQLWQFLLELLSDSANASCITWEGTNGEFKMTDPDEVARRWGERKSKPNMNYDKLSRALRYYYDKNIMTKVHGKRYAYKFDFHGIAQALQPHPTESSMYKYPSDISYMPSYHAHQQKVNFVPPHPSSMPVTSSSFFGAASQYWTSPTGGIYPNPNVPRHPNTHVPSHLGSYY
# Method in brief: (§1)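 Human transcription factors fused to GST were expressed in yeast, captured on glutathione beads, given DNA barcodes and pooled with a GST-only negative control. Pools were incubated with 200 nmole of a 16-mer random double-stranded DNA library in Tris/NaCl/DTT/glycerol buffer at room temperature for 30 min. They were then washed, crosslinked with 0.1% formaldehyde, proximity-ligated (BsaI/T4 ligase, 1 h, 37 °C), PCR-amplified and sequenced on an Illumina NextSeq500. Binding signal is each 6-mer's read frequency for a factor divided by its frequency for the GST control.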
# [2] = target: T2, ELK1 (Homo sapiens, UniProt P19419 1-428); details: protein: recombinant; tags: N-terminal GST; dsDNA, one strand shown
# T2 sequence: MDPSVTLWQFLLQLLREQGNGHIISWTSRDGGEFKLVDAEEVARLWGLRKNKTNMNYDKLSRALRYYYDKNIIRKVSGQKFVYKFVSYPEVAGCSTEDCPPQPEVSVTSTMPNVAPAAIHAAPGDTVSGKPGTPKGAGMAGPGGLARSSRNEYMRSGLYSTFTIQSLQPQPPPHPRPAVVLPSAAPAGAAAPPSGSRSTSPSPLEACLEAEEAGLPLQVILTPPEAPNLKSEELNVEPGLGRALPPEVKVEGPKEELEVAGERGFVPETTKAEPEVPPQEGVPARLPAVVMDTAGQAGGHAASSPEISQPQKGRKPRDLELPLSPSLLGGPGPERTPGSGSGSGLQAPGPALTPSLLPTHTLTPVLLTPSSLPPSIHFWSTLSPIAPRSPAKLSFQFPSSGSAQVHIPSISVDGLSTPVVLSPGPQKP
# Method in brief: as §1
# [3] = target: T3, GABPA (Homo sapiens, UniProt Q06546 1-454); details: protein: recombinant; tags: N-terminal GST; dsDNA, one strand shown
# T3 sequence: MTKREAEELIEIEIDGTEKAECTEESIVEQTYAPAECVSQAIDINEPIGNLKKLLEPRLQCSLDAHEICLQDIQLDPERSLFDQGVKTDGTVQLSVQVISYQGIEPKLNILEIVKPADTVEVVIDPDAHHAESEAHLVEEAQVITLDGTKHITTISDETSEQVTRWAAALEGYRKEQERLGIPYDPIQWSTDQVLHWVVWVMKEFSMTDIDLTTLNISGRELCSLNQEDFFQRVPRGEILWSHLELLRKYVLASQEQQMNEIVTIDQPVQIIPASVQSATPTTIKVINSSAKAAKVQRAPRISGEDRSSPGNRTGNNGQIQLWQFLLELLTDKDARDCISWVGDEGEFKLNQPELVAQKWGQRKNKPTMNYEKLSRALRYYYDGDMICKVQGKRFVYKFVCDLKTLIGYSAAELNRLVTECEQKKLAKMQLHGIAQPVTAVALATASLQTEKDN
# Method in brief: as §1
# [4] = target: T4, ERG (Homo sapiens, UniProt P11308 1-479); details: protein: recombinant; tags: N-terminal GST; dsDNA, one strand shown
# T4 sequence: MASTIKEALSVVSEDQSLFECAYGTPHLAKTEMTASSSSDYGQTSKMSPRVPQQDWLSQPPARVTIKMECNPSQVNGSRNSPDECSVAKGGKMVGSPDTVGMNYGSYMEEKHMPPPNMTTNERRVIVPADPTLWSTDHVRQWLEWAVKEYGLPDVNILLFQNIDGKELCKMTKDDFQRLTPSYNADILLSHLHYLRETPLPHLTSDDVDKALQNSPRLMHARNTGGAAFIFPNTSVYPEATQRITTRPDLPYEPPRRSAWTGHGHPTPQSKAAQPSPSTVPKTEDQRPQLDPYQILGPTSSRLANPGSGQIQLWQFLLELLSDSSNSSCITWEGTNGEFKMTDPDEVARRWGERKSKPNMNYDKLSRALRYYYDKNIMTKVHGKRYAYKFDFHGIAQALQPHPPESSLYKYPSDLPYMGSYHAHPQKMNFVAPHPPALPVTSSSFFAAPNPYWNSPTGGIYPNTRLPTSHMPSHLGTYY
# Method in brief: as §1
# [5] = target: ELF1 (Homo sapiens, UniProt P32519 1-619); details: protein: recombinant; tags: N-terminal GST; dsDNA, one strand shown
# Method in brief: as §1
# [6] = target: T5, EHF (Homo sapiens, UniProt Q9NZC4 1-300); details: protein: recombinant; tags: N-terminal GST; dsDNA, one strand shown
# T5 sequence: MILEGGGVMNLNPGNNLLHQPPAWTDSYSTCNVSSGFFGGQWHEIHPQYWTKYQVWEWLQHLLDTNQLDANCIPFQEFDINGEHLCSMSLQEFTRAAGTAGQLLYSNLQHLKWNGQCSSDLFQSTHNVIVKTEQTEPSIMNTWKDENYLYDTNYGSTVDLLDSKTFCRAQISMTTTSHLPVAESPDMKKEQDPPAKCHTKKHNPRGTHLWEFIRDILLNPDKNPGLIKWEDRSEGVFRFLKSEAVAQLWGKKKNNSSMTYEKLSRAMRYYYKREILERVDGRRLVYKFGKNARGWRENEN
# Method in brief: as §1
# [7] = target: SPI1 (Homo sapiens, UniProt P17947 1-270); details: protein: recombinant; tags: N-terminal GST; dsDNA, one strand shown
# Method in brief: as §1
# [8] = target: SPIB (Homo sapiens, UniProt Q01892 1-262); details: protein: recombinant; tags: N-terminal GST; dsDNA, one strand shown
# Method in brief: as §1
# [9] = target: T6, ELK3 (Homo sapiens, UniProt P41970 1-407); details: protein: recombinant; tags: N-terminal GST; dsDNA, one strand shown
# T6 sequence: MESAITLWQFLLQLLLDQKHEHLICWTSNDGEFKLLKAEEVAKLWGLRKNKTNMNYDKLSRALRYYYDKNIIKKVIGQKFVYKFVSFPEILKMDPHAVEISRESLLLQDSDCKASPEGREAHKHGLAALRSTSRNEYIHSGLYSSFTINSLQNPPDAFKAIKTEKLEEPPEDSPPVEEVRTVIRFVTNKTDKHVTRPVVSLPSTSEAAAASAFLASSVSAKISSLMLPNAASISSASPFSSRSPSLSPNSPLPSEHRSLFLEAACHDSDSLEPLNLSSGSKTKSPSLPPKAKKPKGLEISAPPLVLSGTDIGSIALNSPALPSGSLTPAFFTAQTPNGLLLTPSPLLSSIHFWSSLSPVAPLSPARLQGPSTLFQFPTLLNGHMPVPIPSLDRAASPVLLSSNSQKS
# Method in brief: as §1
# [10] = target: T7, FEV (Homo sapiens, UniProt Q99581 1-238); details: protein: recombinant; tags: N-terminal GST; dsDNA, one strand shown
# T7 sequence: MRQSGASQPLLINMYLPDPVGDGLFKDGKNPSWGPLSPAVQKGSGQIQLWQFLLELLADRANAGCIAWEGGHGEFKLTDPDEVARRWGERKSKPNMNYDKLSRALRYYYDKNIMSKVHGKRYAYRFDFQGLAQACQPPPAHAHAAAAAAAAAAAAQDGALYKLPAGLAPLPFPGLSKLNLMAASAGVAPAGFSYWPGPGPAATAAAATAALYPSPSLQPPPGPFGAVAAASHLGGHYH
# Method in brief: as §1
# [11] = target: ETV5 (Homo sapiens, UniProt P41161 1-510); details: protein: recombinant; tags: N-terminal GST; dsDNA, one strand shown
# Method in brief: as §1
# [12] = target: HSF1 (Homo sapiens, UniProt Q00613 1-529); details: protein: recombinant; tags: N-terminal GST; chain copies: 3; dsDNA, one strand shown
# Method in brief: as §1
# [13] = target: T8, SPIC (Homo sapiens, UniProt Q8N5J4 1-248); details: protein: recombinant; tags: N-terminal GST; dsDNA, one strand shown
# T8 sequence: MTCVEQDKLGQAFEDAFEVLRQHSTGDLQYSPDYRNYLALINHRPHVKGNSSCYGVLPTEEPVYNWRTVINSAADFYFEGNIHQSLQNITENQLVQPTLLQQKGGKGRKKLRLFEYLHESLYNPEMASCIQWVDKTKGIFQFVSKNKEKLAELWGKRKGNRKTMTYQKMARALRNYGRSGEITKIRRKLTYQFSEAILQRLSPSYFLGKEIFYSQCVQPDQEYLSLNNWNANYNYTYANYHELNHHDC
# Method in brief: as §1
# [14] = target: ELF4 (Homo sapiens, UniProt Q99607 1-663); details: protein: recombinant; tags: N-terminal GST; dsDNA, one strand shown
# Method in brief: as §1
# [15] = target: T9, ELK4 (Homo sapiens, UniProt P28324-2 1-405); details: protein: recombinant; tags: N-terminal GST; dsDNA, one strand shown
# T9 sequence: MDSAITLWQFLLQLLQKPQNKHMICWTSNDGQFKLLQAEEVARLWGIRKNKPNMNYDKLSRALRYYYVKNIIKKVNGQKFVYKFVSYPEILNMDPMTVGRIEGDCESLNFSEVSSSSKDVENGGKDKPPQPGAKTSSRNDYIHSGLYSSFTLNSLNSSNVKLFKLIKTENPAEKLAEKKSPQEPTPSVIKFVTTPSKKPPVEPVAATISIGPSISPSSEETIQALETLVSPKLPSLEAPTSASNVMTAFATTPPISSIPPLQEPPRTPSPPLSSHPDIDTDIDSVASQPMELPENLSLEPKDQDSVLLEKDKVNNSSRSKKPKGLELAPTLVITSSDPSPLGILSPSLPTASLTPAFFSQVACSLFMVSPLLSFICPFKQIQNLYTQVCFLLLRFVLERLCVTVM
# Method in brief: as §1
# [16] = target: T10, ETV2 (Homo sapiens, UniProt O00321 1-342); details: protein: recombinant; tags: N-terminal GST; dsDNA, one strand shown
# T10 sequence: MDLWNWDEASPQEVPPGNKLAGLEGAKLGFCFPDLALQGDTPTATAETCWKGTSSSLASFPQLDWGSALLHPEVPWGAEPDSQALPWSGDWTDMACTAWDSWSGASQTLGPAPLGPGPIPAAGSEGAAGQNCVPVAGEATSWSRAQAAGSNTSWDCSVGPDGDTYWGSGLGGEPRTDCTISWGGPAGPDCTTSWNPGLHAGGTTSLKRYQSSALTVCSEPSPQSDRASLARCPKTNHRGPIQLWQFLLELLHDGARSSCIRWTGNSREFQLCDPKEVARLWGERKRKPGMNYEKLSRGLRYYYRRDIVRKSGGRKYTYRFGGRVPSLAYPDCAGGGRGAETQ
# Method in brief: as §1
# [17] = target: T11, ELF3 (Homo sapiens, UniProt P78545 1-371); details: protein: recombinant; tags: N-terminal GST; dsDNA, one strand shown
# T11 sequence: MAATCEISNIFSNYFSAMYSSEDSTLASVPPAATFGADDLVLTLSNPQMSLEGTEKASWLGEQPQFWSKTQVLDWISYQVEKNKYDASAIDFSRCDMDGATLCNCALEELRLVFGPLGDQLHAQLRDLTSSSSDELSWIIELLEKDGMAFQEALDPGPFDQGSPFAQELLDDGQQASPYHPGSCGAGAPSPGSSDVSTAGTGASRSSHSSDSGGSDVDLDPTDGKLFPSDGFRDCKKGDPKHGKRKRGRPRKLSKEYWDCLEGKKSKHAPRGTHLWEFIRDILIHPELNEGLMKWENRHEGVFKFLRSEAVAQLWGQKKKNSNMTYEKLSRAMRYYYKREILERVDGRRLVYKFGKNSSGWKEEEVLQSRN
# Method in brief: as §1
# [18] = target: CRX (Homo sapiens, UniProt O43186 1-299); details: protein: recombinant; tags: N-terminal GST; dsDNA, one strand shown
# Method in brief: as §1
# [19] = target: ETV1 (Homo sapiens, UniProt P50549 1-477); details: protein: recombinant; tags: N-terminal GST; dsDNA, one strand shown
# Method in brief: as §1
# Sequence of SPIB (Q01892 whole entry): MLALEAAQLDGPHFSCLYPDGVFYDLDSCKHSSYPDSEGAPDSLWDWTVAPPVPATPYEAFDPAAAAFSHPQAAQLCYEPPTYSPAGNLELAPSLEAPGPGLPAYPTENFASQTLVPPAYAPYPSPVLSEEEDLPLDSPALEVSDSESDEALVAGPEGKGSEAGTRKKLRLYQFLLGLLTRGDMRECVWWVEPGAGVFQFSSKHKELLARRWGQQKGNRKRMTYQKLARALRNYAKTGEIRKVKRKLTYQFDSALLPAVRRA
# Sequence of ETV5 (P41161 whole entry): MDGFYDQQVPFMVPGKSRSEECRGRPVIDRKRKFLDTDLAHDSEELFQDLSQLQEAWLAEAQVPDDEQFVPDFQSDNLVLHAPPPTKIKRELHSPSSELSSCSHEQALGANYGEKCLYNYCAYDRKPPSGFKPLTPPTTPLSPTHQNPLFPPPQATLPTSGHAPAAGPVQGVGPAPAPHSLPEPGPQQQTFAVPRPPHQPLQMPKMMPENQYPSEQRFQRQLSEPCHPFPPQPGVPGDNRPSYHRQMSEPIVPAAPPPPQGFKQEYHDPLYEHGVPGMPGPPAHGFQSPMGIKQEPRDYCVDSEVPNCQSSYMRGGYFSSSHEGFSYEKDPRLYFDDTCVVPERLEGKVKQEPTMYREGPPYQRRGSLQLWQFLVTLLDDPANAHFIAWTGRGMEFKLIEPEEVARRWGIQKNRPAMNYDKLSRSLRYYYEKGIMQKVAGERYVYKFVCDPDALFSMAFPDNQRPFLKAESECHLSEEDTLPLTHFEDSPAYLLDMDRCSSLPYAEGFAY
# Sequence of ELF4 (Q99607 whole entry): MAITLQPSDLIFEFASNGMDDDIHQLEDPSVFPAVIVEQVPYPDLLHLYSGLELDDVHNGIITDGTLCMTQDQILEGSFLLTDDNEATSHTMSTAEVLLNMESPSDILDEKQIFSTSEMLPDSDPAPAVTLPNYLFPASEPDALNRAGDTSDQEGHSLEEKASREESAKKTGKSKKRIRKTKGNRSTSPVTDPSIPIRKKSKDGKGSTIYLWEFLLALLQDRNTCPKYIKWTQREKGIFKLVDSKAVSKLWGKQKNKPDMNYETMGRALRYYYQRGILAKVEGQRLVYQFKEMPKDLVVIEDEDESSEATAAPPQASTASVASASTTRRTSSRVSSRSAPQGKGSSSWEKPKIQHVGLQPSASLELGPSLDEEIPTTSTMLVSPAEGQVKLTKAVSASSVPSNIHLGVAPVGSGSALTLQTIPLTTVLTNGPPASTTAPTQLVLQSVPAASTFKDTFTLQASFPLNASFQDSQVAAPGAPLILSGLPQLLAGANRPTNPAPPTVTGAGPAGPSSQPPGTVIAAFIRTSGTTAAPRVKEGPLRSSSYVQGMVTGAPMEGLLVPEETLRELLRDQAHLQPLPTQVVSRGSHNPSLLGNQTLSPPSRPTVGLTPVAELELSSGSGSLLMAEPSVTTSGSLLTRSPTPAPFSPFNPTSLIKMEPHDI
# Sequence of CRX (O43186 whole entry): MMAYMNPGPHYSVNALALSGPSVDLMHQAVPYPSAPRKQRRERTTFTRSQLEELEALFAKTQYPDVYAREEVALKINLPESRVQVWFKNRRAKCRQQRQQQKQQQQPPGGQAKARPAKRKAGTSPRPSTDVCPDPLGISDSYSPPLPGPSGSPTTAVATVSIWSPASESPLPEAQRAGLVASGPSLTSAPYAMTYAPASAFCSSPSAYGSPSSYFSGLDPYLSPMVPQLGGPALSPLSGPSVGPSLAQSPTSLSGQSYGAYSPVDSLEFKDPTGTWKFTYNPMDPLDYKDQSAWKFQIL
# Sequence of ELF1 (P32519 whole entry): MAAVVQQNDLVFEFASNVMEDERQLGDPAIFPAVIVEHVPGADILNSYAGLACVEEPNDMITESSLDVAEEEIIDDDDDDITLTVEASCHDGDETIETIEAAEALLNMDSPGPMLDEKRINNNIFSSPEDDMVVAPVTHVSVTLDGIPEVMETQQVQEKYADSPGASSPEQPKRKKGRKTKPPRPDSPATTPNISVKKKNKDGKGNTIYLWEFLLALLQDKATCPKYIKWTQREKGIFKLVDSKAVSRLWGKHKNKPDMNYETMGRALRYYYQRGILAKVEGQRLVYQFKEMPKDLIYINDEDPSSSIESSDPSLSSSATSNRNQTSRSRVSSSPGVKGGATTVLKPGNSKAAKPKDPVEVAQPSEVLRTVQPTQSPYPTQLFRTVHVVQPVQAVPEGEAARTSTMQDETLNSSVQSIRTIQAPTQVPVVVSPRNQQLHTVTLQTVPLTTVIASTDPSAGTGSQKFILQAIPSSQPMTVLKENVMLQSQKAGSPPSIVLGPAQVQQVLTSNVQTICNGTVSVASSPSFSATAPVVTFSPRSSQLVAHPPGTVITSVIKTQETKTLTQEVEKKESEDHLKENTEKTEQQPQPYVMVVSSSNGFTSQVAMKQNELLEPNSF
# Sequence of ETV1 (P50549 whole entry): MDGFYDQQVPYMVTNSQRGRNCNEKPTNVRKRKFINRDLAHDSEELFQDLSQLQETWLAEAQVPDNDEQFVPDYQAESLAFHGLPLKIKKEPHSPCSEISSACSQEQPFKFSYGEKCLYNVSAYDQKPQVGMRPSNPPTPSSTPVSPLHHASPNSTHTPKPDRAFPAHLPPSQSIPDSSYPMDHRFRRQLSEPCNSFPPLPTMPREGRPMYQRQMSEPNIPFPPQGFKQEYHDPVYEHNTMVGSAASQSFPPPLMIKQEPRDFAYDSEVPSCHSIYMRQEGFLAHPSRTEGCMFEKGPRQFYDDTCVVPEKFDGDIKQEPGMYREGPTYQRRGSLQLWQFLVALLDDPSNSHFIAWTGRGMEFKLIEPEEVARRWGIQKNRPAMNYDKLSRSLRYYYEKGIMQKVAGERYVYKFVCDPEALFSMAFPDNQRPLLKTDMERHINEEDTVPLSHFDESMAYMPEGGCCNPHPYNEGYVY
# Sequence of HSF1 (Q00613 whole entry): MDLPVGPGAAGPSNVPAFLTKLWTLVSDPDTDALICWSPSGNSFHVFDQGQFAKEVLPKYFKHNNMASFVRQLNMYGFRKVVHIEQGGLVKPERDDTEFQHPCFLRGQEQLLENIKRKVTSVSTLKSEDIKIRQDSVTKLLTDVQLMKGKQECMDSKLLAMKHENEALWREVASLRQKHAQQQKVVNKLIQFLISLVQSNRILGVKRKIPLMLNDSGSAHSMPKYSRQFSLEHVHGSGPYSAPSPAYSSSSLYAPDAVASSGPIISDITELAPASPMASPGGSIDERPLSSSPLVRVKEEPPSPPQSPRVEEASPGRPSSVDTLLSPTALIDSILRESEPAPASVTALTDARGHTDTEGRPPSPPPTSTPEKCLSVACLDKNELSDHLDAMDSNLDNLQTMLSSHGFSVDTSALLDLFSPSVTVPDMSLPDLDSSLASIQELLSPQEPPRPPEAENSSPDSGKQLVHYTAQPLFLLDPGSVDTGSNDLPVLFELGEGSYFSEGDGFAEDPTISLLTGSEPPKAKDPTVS
sequence,measurement,setting,value
GCTCCG,binding signal,[1],"1.37 fold enrichment (6-mer frequency, TF over GST control)"
same,binding signal,[2],"1.4 fold enrichment (6-mer frequency, TF over GST control)"
same,binding signal,[3],"1.35 fold enrichment (6-mer frequency, TF over GST control)"
same,binding signal,[4],"1.36 fold enrichment (6-mer frequency, TF over GST control)"
same,binding signal,[5],"1.32 fold enrichment (6-mer frequency, TF over GST control)"
same,binding signal,[6],"1.45 fold enrichment (6-mer frequency, TF over GST control)"
same,binding signal,[7],"1.25 fold enrichment (6-mer frequency, TF over GST control)"
same,binding signal,[8],"1.19 fold enrichment (6-mer frequency, TF over GST control)"
same,binding signal,[9],"1.44 fold enrichment (6-mer frequency, TF over GST control)"
same,binding signal,[10],"1.42 fold enrichment (6-mer frequency, TF over GST control)"
same,binding signal,[11],"1.33 fold enrichment (6-mer frequency, TF over GST control)"
same,binding signal,[12],"1.2 fold enrichment (6-mer frequency, TF over GST control)"
same,binding signal,[13],"1.54 fold enrichment (6-mer frequency, TF over GST control)"
same,binding signal,[14],"1.39 fold enrichment (6-mer frequency, TF over GST control)"
same,binding signal,[15],"1.33 fold enrichment (6-mer frequency, TF over GST control)"
same,binding signal,[16],"1.32 fold enrichment (6-mer frequency, TF over GST control)"
same,binding signal,[17],"1.32 fold enrichment (6-mer frequency, TF over GST control)"
same,binding signal,[18],"1.07 fold enrichment (6-mer frequency, TF over GST control)"
same,binding signal,[19],"1.27 fold enrichment (6-mer frequency, TF over GST control)"
